Experimental data published in the supplement of paper PMC11732987, “Enantioselective OTUD7B fragment discovery through chemoproteomics screening and high-throughput optimisation” (Communications Chemistry, 2025).

Tests used:
Assay in all cases: log2 ratio of Biotin-Ahx-Ub-VS probe labelling (fragment/DMSO); higher = less target engagement (more negative = stronger competition), active = hit call of the paper (q ≤ 0.05, log2 ratio ≤ -1)
Settings in all cases: compound concentration: 200 uM; treatment time: 3 h
[1] = target: T1, OTUD6B (UniProt Q8N6M0)
T1 sequence (whole entry): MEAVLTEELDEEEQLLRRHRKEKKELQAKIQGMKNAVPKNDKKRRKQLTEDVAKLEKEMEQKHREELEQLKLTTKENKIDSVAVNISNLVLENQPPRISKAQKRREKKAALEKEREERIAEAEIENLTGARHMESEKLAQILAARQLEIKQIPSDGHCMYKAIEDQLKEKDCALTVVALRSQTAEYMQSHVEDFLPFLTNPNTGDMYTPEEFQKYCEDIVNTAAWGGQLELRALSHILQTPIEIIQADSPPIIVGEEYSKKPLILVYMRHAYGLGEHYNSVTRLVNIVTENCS
Summary of the method: (§1)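 Global-median-normalised Spectronaut label-free quantities were compared by unpaired t-test, and values are average log2 ratios of fragment over vehicle. Only proteins with ≥2 unique peptides were used. HEK293T lysate (495 µg per sample) was treated in triplicate with fragment at 200 µM or vehicle for 3 h and then with Biotin-Ahx-Ub-VS at 0.5 µM final for 1 h. Labelled DUBs were then NeutrAvidin-enriched, digested with LysC and trypsin, and run by diaPASEF LC-MS/MS.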

[2] = target: T2, OTUD7B (UniProt Q6GQQ9)
T2 sequence (whole entry): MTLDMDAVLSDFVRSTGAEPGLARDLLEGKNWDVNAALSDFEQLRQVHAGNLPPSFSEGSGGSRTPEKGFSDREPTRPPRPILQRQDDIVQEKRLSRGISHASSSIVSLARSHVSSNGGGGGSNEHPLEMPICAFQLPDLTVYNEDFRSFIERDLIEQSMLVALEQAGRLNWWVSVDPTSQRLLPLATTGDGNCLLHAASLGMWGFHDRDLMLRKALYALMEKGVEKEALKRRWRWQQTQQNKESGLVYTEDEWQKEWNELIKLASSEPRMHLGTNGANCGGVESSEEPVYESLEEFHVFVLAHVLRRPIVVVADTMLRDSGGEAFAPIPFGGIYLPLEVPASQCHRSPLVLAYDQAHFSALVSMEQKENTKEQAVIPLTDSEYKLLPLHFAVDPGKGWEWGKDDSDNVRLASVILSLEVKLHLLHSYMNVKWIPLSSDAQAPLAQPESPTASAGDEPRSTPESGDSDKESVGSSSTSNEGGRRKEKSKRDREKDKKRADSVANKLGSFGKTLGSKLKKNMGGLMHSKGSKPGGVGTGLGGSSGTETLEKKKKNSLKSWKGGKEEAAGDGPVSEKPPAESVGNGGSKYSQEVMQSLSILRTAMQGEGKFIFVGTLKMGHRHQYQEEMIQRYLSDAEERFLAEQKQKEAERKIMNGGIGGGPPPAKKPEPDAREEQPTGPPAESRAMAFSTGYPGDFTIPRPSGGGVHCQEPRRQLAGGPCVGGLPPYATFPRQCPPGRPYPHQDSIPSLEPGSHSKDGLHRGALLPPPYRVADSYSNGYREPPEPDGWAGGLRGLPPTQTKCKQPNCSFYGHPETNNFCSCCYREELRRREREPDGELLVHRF
Summary of the method: as §1

[3] = target: PRPF8 (UniProt Q6P2Q9)
Summary of the method: as §1

[4] = target: T3, PSMD7 (UniProt P51665)
T3 sequence (whole entry): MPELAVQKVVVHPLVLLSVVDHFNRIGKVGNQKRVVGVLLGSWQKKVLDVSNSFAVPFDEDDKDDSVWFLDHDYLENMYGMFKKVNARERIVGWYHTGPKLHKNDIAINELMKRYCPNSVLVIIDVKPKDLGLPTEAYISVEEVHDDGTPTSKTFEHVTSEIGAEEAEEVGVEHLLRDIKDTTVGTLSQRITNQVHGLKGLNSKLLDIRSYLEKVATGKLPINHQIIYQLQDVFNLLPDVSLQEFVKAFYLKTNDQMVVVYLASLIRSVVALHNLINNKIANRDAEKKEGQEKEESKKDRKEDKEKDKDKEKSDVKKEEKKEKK
Summary of the method: as §1

[5] = target: UCHL1 (UniProt P09936)
Chain of UCHL1 (P09936 whole entry, looked up): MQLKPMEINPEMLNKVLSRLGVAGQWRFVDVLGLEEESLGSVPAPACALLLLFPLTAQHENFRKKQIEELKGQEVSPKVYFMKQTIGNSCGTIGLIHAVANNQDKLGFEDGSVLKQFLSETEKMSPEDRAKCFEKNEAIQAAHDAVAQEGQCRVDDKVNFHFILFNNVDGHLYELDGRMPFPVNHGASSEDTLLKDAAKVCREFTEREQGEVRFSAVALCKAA
Summary of the method: as §1

[6] = target: T4, UCHL3 (UniProt P15374)
T4 sequence (whole entry): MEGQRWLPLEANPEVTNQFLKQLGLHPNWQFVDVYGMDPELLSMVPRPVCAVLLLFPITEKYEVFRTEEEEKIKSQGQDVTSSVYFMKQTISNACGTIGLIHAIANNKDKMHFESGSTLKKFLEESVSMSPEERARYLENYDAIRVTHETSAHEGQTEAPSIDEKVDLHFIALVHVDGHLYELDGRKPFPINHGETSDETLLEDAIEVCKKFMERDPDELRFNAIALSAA
Summary of the method: as §1

[7] = target: T5, UCHL5 (UniProt Q9Y5K5)
T5 sequence (whole entry): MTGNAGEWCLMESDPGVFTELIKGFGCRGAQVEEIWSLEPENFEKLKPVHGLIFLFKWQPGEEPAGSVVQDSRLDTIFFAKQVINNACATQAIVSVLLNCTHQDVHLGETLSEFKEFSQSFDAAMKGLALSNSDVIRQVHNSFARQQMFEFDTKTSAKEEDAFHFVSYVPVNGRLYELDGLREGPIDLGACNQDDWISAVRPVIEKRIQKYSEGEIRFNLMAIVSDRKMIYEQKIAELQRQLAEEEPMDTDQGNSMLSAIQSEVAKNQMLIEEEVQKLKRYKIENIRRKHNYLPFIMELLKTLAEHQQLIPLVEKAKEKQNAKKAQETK
Summary of the method: as §1

[8] = target: USP10 (UniProt Q14694)
Chain of USP10 (Q14694 whole entry): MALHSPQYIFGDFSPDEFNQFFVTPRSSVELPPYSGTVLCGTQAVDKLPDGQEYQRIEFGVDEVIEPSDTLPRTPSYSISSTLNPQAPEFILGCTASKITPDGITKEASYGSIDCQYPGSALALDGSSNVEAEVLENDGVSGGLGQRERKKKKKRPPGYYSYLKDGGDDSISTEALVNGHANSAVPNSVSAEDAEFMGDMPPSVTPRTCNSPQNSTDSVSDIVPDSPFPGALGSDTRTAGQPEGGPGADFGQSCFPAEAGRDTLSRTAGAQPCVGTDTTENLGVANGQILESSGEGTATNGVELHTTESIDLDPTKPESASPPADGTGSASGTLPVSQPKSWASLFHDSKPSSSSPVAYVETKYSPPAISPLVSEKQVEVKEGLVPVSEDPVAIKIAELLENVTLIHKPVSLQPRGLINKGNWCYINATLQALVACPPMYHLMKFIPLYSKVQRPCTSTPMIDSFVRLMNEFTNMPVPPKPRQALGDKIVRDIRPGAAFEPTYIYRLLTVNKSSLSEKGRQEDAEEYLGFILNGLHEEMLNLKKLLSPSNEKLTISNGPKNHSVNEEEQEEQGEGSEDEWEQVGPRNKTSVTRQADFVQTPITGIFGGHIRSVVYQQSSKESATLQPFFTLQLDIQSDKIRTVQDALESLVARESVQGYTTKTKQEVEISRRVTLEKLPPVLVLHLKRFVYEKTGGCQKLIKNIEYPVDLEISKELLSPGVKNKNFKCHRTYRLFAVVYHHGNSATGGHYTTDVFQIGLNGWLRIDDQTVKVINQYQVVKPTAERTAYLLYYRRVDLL
Summary of the method: as §1

[9] = target: T6, USP15 (UniProt Q9Y4E8)
T6 sequence (whole entry): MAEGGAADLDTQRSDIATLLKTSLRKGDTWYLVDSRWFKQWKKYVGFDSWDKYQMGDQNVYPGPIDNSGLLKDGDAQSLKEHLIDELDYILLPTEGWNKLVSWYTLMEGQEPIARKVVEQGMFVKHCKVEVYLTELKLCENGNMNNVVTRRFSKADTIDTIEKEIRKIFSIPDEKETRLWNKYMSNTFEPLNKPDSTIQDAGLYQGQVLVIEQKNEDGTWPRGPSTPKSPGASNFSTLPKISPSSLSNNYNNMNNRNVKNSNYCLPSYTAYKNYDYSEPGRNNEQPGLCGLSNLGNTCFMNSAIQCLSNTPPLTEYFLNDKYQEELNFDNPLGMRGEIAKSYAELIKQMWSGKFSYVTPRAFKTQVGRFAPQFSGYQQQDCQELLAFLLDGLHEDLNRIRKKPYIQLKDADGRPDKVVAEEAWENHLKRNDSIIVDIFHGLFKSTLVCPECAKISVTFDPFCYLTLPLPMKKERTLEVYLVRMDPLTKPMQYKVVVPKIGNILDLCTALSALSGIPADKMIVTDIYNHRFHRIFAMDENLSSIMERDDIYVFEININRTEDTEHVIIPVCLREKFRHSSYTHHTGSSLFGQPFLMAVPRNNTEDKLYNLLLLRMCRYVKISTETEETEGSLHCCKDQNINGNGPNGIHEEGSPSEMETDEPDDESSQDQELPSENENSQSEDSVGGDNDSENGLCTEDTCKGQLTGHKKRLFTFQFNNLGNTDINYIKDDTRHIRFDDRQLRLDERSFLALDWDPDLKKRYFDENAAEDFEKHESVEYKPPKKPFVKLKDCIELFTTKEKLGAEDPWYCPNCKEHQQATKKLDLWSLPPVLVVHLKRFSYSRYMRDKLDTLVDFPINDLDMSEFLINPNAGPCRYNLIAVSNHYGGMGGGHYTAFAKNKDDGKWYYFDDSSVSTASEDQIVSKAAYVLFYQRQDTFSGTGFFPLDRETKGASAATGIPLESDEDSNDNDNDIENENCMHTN
Summary of the method: as §1

[10] = target: USP16 (UniProt Q9Y5T5)
Chain of USP16 (Q9Y5T5 whole entry, looked up): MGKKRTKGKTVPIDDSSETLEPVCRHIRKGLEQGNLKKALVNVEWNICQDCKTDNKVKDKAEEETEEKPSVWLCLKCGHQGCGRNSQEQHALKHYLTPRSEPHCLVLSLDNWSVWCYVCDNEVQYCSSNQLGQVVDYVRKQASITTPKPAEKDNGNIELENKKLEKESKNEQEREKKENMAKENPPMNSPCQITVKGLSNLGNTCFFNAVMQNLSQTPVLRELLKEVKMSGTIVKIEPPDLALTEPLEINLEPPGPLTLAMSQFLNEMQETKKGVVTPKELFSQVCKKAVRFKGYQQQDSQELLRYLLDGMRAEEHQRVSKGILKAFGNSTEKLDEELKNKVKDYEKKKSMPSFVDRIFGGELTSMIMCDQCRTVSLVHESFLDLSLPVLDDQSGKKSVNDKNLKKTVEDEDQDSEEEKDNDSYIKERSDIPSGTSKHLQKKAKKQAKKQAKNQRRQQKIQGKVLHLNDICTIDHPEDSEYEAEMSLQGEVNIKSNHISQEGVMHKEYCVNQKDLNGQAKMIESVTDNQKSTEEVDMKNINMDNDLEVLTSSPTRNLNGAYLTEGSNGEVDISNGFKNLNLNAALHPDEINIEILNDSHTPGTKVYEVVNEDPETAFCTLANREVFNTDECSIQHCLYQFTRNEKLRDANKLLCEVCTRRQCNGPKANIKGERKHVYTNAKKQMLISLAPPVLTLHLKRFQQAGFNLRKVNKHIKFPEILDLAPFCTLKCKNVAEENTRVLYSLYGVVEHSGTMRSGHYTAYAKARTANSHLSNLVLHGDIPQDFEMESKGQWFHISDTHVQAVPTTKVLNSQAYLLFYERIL
Summary of the method: as §1

Measured: log2 ratio of Biotin-Ahx-Ub-VS probe labelling

O=C(CCl)Nc1cccc(C(=O)N2CCSCC2)c1
inactive: [1] -0.0782 | [2] -0.71 | [3] -0.00865 | [4] -0.0955 | [5] -0.784 | [6] 0.0211 | [7] -0.176 | [8] -0.156 | [9] -0.164 | [10] -0.0446
